In all, about 39,000 sequences were measured (“fluorescence intensity (a.u.)”: median about 4,300, highest 2% from about 39,000 on). Many of the other results were omitted from the sample, so the highest values are more common in it than they were.
Each sequence was assayed against T1, OsSMF1 (Oryza sativa, UniProt Q6ZLB0 1-436) (assay: protein-binding microarray (RPBM); PBS, 2% BSA, 51.3 ng/ul salmon testes DNA, 50 uM zinc acetate, 200 nM TF, 25 C, 1 h; high values mean tight binding). Details: protein: recombinant; tags: N-terminal polyhistidine and DsRed monomer fusion (pET32a); chain copies: 2; label: CyDye5-dUTP incorporated in the synthesized complementary strand; 3' TTTTT single-stranded linker to array surface; dsDNA, one strand shown.
T1 sequence: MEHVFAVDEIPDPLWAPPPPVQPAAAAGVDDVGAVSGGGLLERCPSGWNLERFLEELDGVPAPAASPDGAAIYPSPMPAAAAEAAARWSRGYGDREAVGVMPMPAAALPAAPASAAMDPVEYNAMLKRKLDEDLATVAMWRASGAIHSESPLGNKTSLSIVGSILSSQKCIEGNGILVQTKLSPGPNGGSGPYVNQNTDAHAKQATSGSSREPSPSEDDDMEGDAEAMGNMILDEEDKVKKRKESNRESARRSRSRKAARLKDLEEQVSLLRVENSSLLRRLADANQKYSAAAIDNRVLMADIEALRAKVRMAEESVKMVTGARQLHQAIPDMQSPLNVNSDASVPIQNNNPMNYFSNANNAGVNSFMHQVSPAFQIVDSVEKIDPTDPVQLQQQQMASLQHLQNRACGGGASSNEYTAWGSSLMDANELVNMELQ
Procedure, shortened: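 Binding signal is defined as the fluorescence intensity of each feature in arbitrary units, read on an Axon 4000B scanner. Transcription factors with N-terminal polyhistidine and DsRed fusions came from E. coli BL21-CodonPlus and were purified on Ni–NTA. They were incubated at 200 nM for 1 h at 25 °C on a custom Agilent array that had been made double-stranded with Cy5-dUTP, with 50 µM zinc acetate present, and the array was washed.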

Row | Sequence | binding signal
1 | GCCCATGTACGATGACGTGTACCCTATTGTCTTCTACTAGCGGAGTCACCTAGTGCAG | 21600 fluorescence intensity (a.u.)
2 | CTAGCTTTGAGGTGGAGGTGGTGGTGGAGGAGGAGGAGGACGGAGTCACCTAGTGCAG | 3340 fluorescence intensity (a.u.)
3 | AAATTCGTTCTACAACTAAACAGGTTGCTTCAGAGTGCAACGGAGTCACCTAGTGCAG | 30800 fluorescence intensity (a.u.)
4 | TCTTATACTAAGATAATAAGATTATATCCTTGTCATCCAACGGAGTCACCTAGTGCAG | 4430 fluorescence intensity (a.u.)
5 | CGGTGTTTGTAATTCATTTTATATAATGAAAATGGATTATCGGAGTCACCTAGTGCAG | 44600 fluorescence intensity (a.u.)
6 | ACATTACCAAATTTTAACAATGCCAAAATTTTGGTAAGGTCGGAGTCACCTAGTGCAG | 3450 fluorescence intensity (a.u.)
7 | CCGAAGGAGTACGTGCCAAGTCGGCCCATCAGGCCCACGTCGGAGTCACCTAGTGCAG | 4010 fluorescence intensity (a.u.)
8 | TCTATAAATATGATGTGGCTATGTACTCAGTACTCACCTGCGGAGTCACCTAGTGCAG | 6690 fluorescence intensity (a.u.)
9 | AAACACACTGACACGCATTCGGCCCGTTCCCTCGATGCGTCGGAGTCACCTAGTGCAG | 5340 fluorescence intensity (a.u.)
10 | ACGTCCACGAGTCCATGTCATGACACACCCCAAGTTGCTGCGGAGTCACCTAGTGCAG | 5510 fluorescence intensity (a.u.)
11 | GCAAGAGATCCGAGAAGAGCAACATAACCCACAGGCCGCTCGGAGTCACCTAGTGCAG | 3720 fluorescence intensity (a.u.)
12 | GAGAGAAGAGGGGAAAAGAGAGAGGAGTTTGATGACGTGGCGGAGTCACCTAGTGCAG | 39300 fluorescence intensity (a.u.)
13 | TGGCTATACTATTGAACTTGCTCTCGTGGGACCCACATACCGGAGTCACCTAGTGCAG | 3680 fluorescence intensity (a.u.)
14 | GCTTTACGTCTTGTGTGGAAGAAAGCGGAAAACTATCCAGCGGAGTCACCTAGTGCAG | 3540 fluorescence intensity (a.u.)
15 | GATTGAAACATCAAGGACTAAACTGAGTCTCAGATGAAACCGGAGTCACCTAGTGCAG | 58100 fluorescence intensity (a.u.)
16 | TCGTCGATGTCACCGCCACCACCGTCGTCATCGCTGCCTTCGGAGTCACCTAGTGCAG | 3820 fluorescence intensity (a.u.)
17 | ATGAAGGATGCTTAAAAGTCTATTTTGCCTCGGCAAAATACGGAGTCACCTAGTGCAG | 28700 fluorescence intensity (a.u.)
18 | GCAGACGGCGCGGTCGACCCACCGTCTGCCACGTCAGCTTCGGAGTCACCTAGTGCAG | 37200 fluorescence intensity (a.u.)
19 | TGCATGTACGATACTGGAGCTGATCCTCGCCATCATATCCCGGAGTCACCTAGTGCAG | 3160 fluorescence intensity (a.u.)
20 | TGATGCTACAATAAACATTTACTAATGACGGATTAATTAGCGGAGTCACCTAGTGCAG | 3430 fluorescence intensity (a.u.)
21 | TTTTGGATTCCCTTTTCATCCATGGATGCATGTGTTCCTTCGGAGTCACCTAGTGCAG | 3220 fluorescence intensity (a.u.)

Row | Sequence | binding signal
22 | TTACAGGATTATATATCATGTTTATCTATTCGTCTTACTACGGAGTCACCTAGTGCAG | 39500 fluorescence intensity (a.u.)
23 | GGGGAAGGAGAAGAGGAAGGAGAGGGGAGGAGGAGGAGGGCGGAGTCACCTAGTGCAG | 3770 fluorescence intensity (a.u.)
24 | ACACTAGTAACAAAACTTGGCAATTTGGCATTTGGCATTTCGGAGTCACCTAGTGCAG | 3300 fluorescence intensity (a.u.)
25 | ACAGGCATAGAGGCTGCTGACACACACCATCCGATCTGTCCGGAGTCACCTAGTGCAG | 4990 fluorescence intensity (a.u.)
26 | ATTCCATATTTCCATTCCACACGTCTTGAGAGCTAATCTTCGGAGTCACCTAGTGCAG | 3400 fluorescence intensity (a.u.)
27 | TTTCTCTGAACGACCGGCCACGTTAAACTAAGGCCAAGTCCGGAGTCACCTAGTGCAG | 65500 fluorescence intensity (a.u.)
28 | GTAACGTACGACCGTTGTCATCGTAGACGCTTCCCGGATTCGGAGTCACCTAGTGCAG | 45700 fluorescence intensity (a.u.)
29 | TATATCTAGTTTGCTCAGACCTACTGCTATTTCTTTCTGACGGAGTCACCTAGTGCAG | 41200 fluorescence intensity (a.u.)
30 | GGATGCATGCATGCTGATGATGTCAGGCTGATACGTGCGTCGGAGTCACCTAGTGCAG | 7340 fluorescence intensity (a.u.)
31 | ACTTGTCACTTGGTTCACACTAAGAGCACTTGACATATCTCGGAGTCACCTAGTGCAG | 17900 fluorescence intensity (a.u.)
32 | TGCTGAGTGAGTGATGAGTGTGCGAATGTGTGATCGATCGCGGAGTCACCTAGTGCAG | 3860 fluorescence intensity (a.u.)
33 | GCACAACCGCACACGAGACGACGTCACCCACAACCGCACGCGGAGTCACCTAGTGCAG | 6040 fluorescence intensity (a.u.)
34 | TAACATAGTTGATATTGTTTAATGTCATGACAAAGAATGACGGAGTCACCTAGTGCAG | 3580 fluorescence intensity (a.u.)
35 | GTTTGTTGTCGATACAATCACTAGTTGTGTTTGTTAATTTCGGAGTCACCTAGTGCAG | 4170 fluorescence intensity (a.u.)
36 | ATAAAATTGCCACATAAGCACCACGTCAATGCTATGTGGGCGGAGTCACCTAGTGCAG | 29700 fluorescence intensity (a.u.)
37 | TCAGCTGCGTCACCCGAGTCCTCCACTCGTCTCCGCTATTCGGAGTCACCTAGTGCAG | 5650 fluorescence intensity (a.u.)
38 | CGTGCACGTGTTCACCGGAGGTGCTCGTCAGCAAAGCAGGCGGAGTCACCTAGTGCAG | 6000 fluorescence intensity (a.u.)
39 | CGCCGGCACAGCGACATAGCTGACGTCGACGATGCTCACTCGGAGTCACCTAGTGCAG | 5350 fluorescence intensity (a.u.)
40 | GTTGCAGAGCAGCTCGCGCCGCGCGCGTACACTCGCTTTGCGGAGTCACCTAGTGCAG | 6780 fluorescence intensity (a.u.)
41 | GGAAGGAGACTGCTTGGTCACTAATTTAATCTGCTACTACCGGAGTCACCTAGTGCAG | 3140 fluorescence intensity (a.u.)
42 | TGTCCCCGCGCATCCGCGGACGTGGCTGGGCAACTGCTCGCGGAGTCACCTAGTGCAG | 8030 fluorescence intensity (a.u.)
